Measured values published in PubChem BioAssay AID624309 (Sanford-Burnham Center for Chemical Genomics, 2012).
The campaign covered roughly 2,000 compounds. About 260 (13%) were called active. Rule as the data show it: active = inhibition mostly above about 42% (no sharp cut-off); inactive = mostly below about 42%. These entries were drawn from the full list.

system: Nicotinate mononucleotide adenylyltransferase NadD (Staphylococcus aureus N315); assay: inhibitors of S. aureus NadD, confirmation, biochemical, colorimetric, single concentration (AID 624309); conditions: purified S. aureus NadD, colorimetric enzyme assay; at 20 µM; active compounds read high

| Compound | inhibition |
| --- | --- |
| O=C(N/N=C/c1ccc(Cl)cc1)c1nc2ccc([N+](=O)[O-])cc2c(=O)[nH]1 | 9.54% (inactive) |
| Cc1ccc(/C=C/C(=O)Nc2ccc([N+](=O)[O-])c(NC(=O)/C=C/c3ccc(C)o3)c2)o1 | 60.6% (active) |
| Cc1ccc(Cn2nnc3c(=O)[nH]c(C4CCN(S(=O)(=O)/C=C/c5ccccc5)CC4)nc32)cc1 | 37% (inactive) |
| S=c1[nH]nc(Nc2ccccc2)s1 | 45.2% (inactive) |
| O=C(COc1ccc(/C=N/NC(=O)c2ccc(O)cc2)cc1)Nc1ccc([N+](=O)[O-])cc1 | 15.9% (inactive) |
| Cc1ccc(C(=O)NNC(=O)c2cc3cc4ccccc4nc3s2)cc1 | 65.5% (active) |
| Cc1cc(O)c(C(=O)/C=C/c2c(F)c(F)c(F)c(F)c2F)c(=O)o1 | 12.9% (inactive) |
| O=C(CSc1nc2ccccc2c(=O)[nH]1)Nc1nc(-c2ccc(Br)cc2)cs1 | 6.59% (inactive) |
| O=C(Cc1csc(Nc2nc(=S)[nH]c3ccccc23)n1)NCCCN1CCN(c2cccc(Cl)c2)CC1 | 33.7% (inactive) |
| O=C(Nc1nnc(-c2ccccc2)o1)c1cc(-c2cccs2)nc2ccccc12 | 55.5% (active) |
| Cc1cc(C(=O)CSc2nc(N)cc(=O)[nH]2)c(C)n1CCc1ccc(Cl)cc1 | 21.5% (inactive) |
| O=C(CSc1nc(Nc2ccccc2)nc(N2CCOCC2)n1)Nc1cc(Cl)ccc1O | 43.2% (inactive) |
| Cn1c2ccccc2c(=O)c2c(=O)n(Cc3ccco3)c(COc3ccccc3)nc21 | 10.4% (inactive) |
| CCC(c1nnnn1Cc1ccco1)N(Cc1cc2cc(OC)ccc2[nH]c1=O)C1CCCCC1 (centres undefined) | 14.9% (inactive) |
| Cc1ccc(C(=O)Oc2coc(CSc3nnc(NC(=O)c4cccs4)s3)cc2=O)cc1C | 13.8% (inactive) |
| Cc1noc(/C=C/c2ccco2)c1S(=O)(=O)N1CCC(C(=O)N2CCc3ccccc32)CC1 | 4.7% (inactive) |
| CC(=O)Nc1ccc(C(=O)Nc2nc(-c3cc(C)n(Cc4ccccc4)c3C)cs2)cc1 | 14.3% (inactive) |
| CCOC(=O)C1=C(C)Nc2sc(C(=O)c3ccc(Br)cc3)c(N)c2C1c1ccc(C(=O)OC)cc1 (centres undefined) | 8.7% (inactive) |
| COc1cccc2sc(NNC(=O)c3nc4ccccc4s3)nc12 | 43.7% (inactive) |
| O=C1Nc2cc(C(=O)N3CCN(c4ccc(F)cc4)CC3)ccc2NC1CSCc1cccc(F)c1 (centres undefined) | 41.8% (inactive) |

| Compound | inhibition |
| --- | --- |
| C/C(=N\NC(=O)CNc1cccc2ccccc12)c1ccc(Br)s1 | 8.07% (inactive) |
| Cc1ccc(NS(=O)(=O)c2ccc(N/N=C/c3ccccc3OCC(=O)O)c([N+](=O)[O-])c2)c(C)c1 | 64.9% (active) |
| O=C(NC(Cc1c[nH]c2ccccc12)C(=O)N/N=C/c1ccc(Br)cc1)c1cccs1 (centres undefined) | 25.7% (inactive) |
| c1ccc(-c2nccc(-c3ccc(-n4cnc5ccccc54)cc3)n2)nc1 | 16.5% (inactive) |
| O=C(Nc1ccc(NC(=O)c2cccs2)cc1)c1ccc2ccccc2c1 | -0.66% (inactive) |
| CCOc1ccc(NC(=O)c2ccc(NC(=O)COC(=O)c3ccc(NC(=O)CC#N)cc3)cc2)cc1 | 15.8% (inactive) |
| O=C(COC(=O)c1cc(=O)[nH]c2ccccc12)Nc1nc(-c2cccc(Br)c2)cs1 | 5.44% (inactive) |
| C[C@H](CO)N1C[C@H](C)[C@H](CN(C)C(=O)Nc2ccc(C(F)(F)F)cc2)Oc2c(NC(=O)c3ccncc3)cccc2C1=O | 27.5% (inactive) |
| Cc1cccc(NC(=O)c2sc3nc4c(c(-c5ccco5)c3c2N)CCC4)c1 | 21.1% (inactive) |
| O=C(Nc1ccc(S(=O)(=O)Nc2nccs2)cc1)c1cc(-c2ccncc2)nc2ccccc12 | 44.5% (active) |
| CCOc1cc(/C=C2/N=C(c3ccc(C(C)(C)C)cc3)OC2=O)cc(Cl)c1OS(C)(=O)=O | 11.4% (inactive) |
| COc1ccc([N+](=O)[O-])cc1NC(=O)CC1SC(=Nc2cccc(C)c2C)N(/N=C(\C)c2ccc(C)cc2)C1=O (centres undefined) | -2.98% (inactive) |
| CC1(OC(=O)C2CCCC2)C(=O)C=C2C=C(c3ccc(C#N)cc3)OC=C2C1=O (centres undefined) | 73.5% (active) |
| Cc1nc(N2CCN(c3ccccn3)CC2)c2c(C)c(C(=O)Nc3ccc(F)c(Cl)c3)sc2n1 | 3.33% (inactive) |
| Nc1nc2n(n1)C(c1ccco1)CC(c1ccc(Cl)c(Cl)c1)N2 (centres undefined) | 13.2% (inactive) |
| CCOC(=O)c1ccccc1N1C(=O)C2Sc3[nH]c(=O)sc3C(/C=C/c3ccccc3)C2C1=O (centres undefined) | 57.6% (active) |
| Nc1ccc2nc3c(=O)[nH]c(=S)[nH]c3nc2c1 | 72.4% (active) |
| Cc1ccc(-c2nc(-c3cccnc3)sc2CC(=O)Nc2ccc(C)c(Cl)c2)cc1 | -1.82% (inactive) |
| COc1ccc(-c2nc3cnccn3c2NC2CCCCC2)cc1-c1cccc(Cl)c1 | 18.8% (inactive) |
| O=C(COc1ccc([N+](=O)[O-])cc1)Nc1ccc(N2CCCC2)cc1 | -0.14% (inactive) |

| Compound | inhibition |
| --- | --- |
| Nc1[nH]c(=S)nc2nc(-c3ccccc3)c(-c3ccccc3)nc12 | 38.5% (inactive) |
| COc1ccc(Cl)cc1C(=O)NNC(=S)NC(=O)/C=C/c1ccco1 | -2.56% (inactive) |
| S=c1[nH]nc(-c2cccs2)n1/N=C/c1cn(-c2ccccc2)nc1-c1ccc(Cl)cc1 | 6.28% (inactive) |
| COc1cc(C2CC(=O)N3CN(Cc4ccccc4)CSC3=C2C#N)ccc1OCc1ccccc1 (centres undefined) | 4.07% (inactive) |
| CC(C)Oc1ccc(/C=C(\NC(=O)/C=C/c2ccco2)C(=O)NCCc2nc3ccccc3[nH]2)cc1 | 37.9% (inactive) |
| COc1ccc(-n2c(SCC(=O)Nc3sc4c(c3C#N)CCCC4)nnc2-c2ccc(O)cc2)cc1 | 6.59% (inactive) |
| CC(C)CC1C(=O)N(Cc2cn(Cc3ccco3)nn2)CCS(=O)(=O)N1Cc1ccc(-c2ccc(Cl)c(Cl)c2)cc1 (centres undefined) | 35% (inactive) |
| Cc1cc(N2C(=O)C(O)=C(C(=O)c3ccc(C)o3)C2c2ccc(OCc3ccccc3)cc2)no1 (centres undefined) | 51.4% (active) |
| CCc1ccc(-n2c(=S)sc3c(=O)n(-c4ccccc4OC)c(=S)[nH]c32)cc1 | 5.54% (inactive) |
| NC(c1csc(NC(=O)Nc2ccccc2Oc2ccccc2)n1)c1ccccc1Cl (centres undefined) | 25.9% (inactive) |
| Cc1ccc(C(=O)COC(=O)c2cccc(N3C(=O)c4c(C)nc5ccccc5c4C3=O)c2)cc1C | 0.6% (inactive) |
| O=C(COC(=O)c1ccc(Oc2ccccc2)cc1)Nc1nnc(-c2ccccc2)o1 | 72.6% (active) |
| Cc1ccc(Nc2nc(-c3sc(NC(=O)c4ccccc4)nc3C)cs2)cc1 | 38.5% (inactive) |
| CCCCCCC(=O)Nc1nc(C)c(-c2csc(Nc3cc(Cl)ccc3OC)n2)s1 | 5.75% (inactive) |
| COC(=O)c1ccc2nc(-c3ccc(C)cc3)c(Cc3ccc(OC)cc3C)n2c1 | 12.6% (inactive) |
| CCOc1ccc(CCN2C(=S)N([C@@H](CC(C)C)CN3CCC[C@@H]3CN3C(=S)NC[C@@H]3Cc3ccc(O)cc3)C[C@@H]2Cc2ccc(O)cc2)cc1 | 29.1% (inactive) |
| O=C1NC[C@H](Cc2ccc(O)cc2)N(C[C@@H]2CCCN2C[C@H](Cc2ccccc2)N2C[C@H](Cc3ccccc3)N(CC3CCCCC3)C(=O)C2=O)C1=O | 38.1% (inactive) |
| NC(=O)c1ccc(NC(=O)COC(=O)c2c3c(nc4ccccc24)/C(=C\c2ccc4c(c2)OCO4)CCC3)cc1 | 45.2% (inactive) |
| NNc1cccc(C=Cc2ccccc2)cc1=O | 39.5% (inactive) |
